Measured values as given in PubChem BioAssay (Tox21).
Values without a mark were called inactive. Records with an inconclusive call do not appear. A call without a number means that no potency is given here. The source made the active and inactive calls. Unless noted, the call rests on the fitted dose curve; in most records, active means well fitted curve in the direction sought with a large enough effect in the repeat runs; inconclusive means weak or mixed curves; inactive means no such curve, though single readings can be large; an effect the other way counts as inactive or inconclusive.

Tests used:
[1] = target: Luciferin 4-monooxygenase (Photinus pyralis) (UniProt P08659); assay: qHTS assay to identify small molecule inhibitors of firefly luciferase (AID 1224835); further: nearly all actives have a fitted effect of over 25% in size
Luciferin 4-monooxygenase (Photinus pyralis), sequence (P08659 whole entry, looked up): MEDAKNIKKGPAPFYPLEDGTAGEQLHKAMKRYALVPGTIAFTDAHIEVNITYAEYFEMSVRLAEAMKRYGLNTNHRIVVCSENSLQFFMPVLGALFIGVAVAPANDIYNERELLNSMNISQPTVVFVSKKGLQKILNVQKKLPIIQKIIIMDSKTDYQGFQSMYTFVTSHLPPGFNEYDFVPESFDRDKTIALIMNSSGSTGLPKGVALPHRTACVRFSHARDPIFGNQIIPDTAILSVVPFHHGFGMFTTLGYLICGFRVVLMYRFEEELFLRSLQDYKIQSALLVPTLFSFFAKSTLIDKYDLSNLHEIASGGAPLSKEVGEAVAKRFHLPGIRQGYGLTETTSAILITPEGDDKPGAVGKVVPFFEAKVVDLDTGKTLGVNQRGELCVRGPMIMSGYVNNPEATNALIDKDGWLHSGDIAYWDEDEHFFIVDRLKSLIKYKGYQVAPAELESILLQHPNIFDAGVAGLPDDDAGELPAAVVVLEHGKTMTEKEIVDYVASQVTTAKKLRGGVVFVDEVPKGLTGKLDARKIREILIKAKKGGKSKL
Outline: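 Inhibition of purified Photinus luciferase is measured by luminescence. Substrate levels (D-luciferin, ATP) sit at their KM values. Each compound is tested in a concentration series.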

[2] = qHTS assay to identify small molecule agonists of the constitutive androstane receptor (CAR) signaling pathway - cell viability counter screen (AID 1224836); further: nearly all actives have a fitted effect of over 45% in size
Outline: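 HepG2-CYP2B6-hCAR, 2500 cells/well, 4 h pre-incubation; cpd 15 conc + PK11195 0.75 uM final; 23 h, 37 C/5% CO2; CellTiter-Fluor, fluorescence.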

[3] = target: Nuclear receptor subfamily 1 group I member 3 (Homo sapiens) (UniProt Q14994); assay: qHTS assay to identify small molecule antagonists of the constitutive androstane receptor (CAR) signaling pathway (AID 1224838); further: nearly all actives have a fitted effect of over 40% in size
Nuclear receptor subfamily 1 group I member 3 (Homo sapiens), sequence (Q14994 whole entry, looked up): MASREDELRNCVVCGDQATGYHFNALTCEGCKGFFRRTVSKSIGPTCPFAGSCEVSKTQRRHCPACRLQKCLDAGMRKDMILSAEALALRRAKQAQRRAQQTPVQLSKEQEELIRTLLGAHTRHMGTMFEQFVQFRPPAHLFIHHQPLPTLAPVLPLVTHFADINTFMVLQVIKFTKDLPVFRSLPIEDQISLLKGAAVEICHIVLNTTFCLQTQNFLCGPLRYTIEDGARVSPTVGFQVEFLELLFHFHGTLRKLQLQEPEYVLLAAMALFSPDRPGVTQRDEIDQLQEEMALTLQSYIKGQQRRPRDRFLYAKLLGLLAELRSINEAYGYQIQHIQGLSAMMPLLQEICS
Outline: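 Inhibition of CITCO-driven (50 nM final) CYP2B6 reporter expression is measured in HepG2 cells stably carrying hCAR. Fifteen compound concentrations are applied for 24 h at 37 C, followed by luciferase luminescence.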

[4] = target: Nuclear receptor subfamily 1 group I member 3 (Homo sapiens) (UniProt Q14994); assay: qHTS assay to identify small molecule agonists of the constitutive androstane receptor (CAR) signaling pathway (AID 1224839); further: nearly all actives have a fitted effect of over 15% in size; further: potency means the concentration at half of the fitted maximal effect
Outline: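 HepG2-CYP2B6-hCAR cells, 2500/well, 4 h pre-incubation; compounds 15 conc.; PK11195 0.75 uM final; 24 h, 37 C/5% CO2; ONE-Glo luciferase read.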

[5] = qHTS assay to identify small molecule antagonists of the estrogen related receptor signaling pathway with the pleiotropic PPARgamma coactivator (PGC) from Tox21 10K library - cell viability counter screen (AID 1224840; active means well fitted cell-killing curve with a large enough effect in the repeat runs, not every such curve was filed as active; further: nearly all actives have a fitted effect of over 40% in size)
Outline: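 Readout: fluorescence intensity from CellTiter-Fluor after 30 min at 37 C/5% CO2. Preceded by 17.5 h treatment of PGC/ERR cells with DMSO-dissolved compounds, added 6 h post-seeding.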

[6] = qHTS assay to identify small molecule antagonists of the estrogen related receptor signaling pathway with the pleiotropic PPARgamma coactivator (PGC) from Tox21 10K library (AID 1224841; call rule not given here; further: actives are mostly falling curves and most rising ones were filed inactive; nearly all actives have a fitted effect of over 50% in size; further: potency means the concentration at half of the fitted maximal effect)
Outline: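 One-Glo luminescence, measured after half an hour at room temperature, quantified reporter output of PGC/ERR cells. These had been plated at 2,000 per well, incubated 6 h, dosed with compounds in DMSO, then kept 18 h at 37 C.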

[7] = qHTS assay to identify small molecule agonists of the estrogen related receptor signaling pathway with the pleiotropic PPARgamma coactivator (PGC) from Tox21 10K library (AID 1224842); further: nearly all actives have a fitted effect of over 15% in size
Outline: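 Luminescence from One-Glo (30 min, room temperature) measured after PGC/ERR cells had 18 h at 37 C with pinned compound (23 nL in DMSO). Cells had been seeded at 2,000 per well and pre-incubated 6 h.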

[8] = qHTS assay to identify small molecule agonists of the hypoxia (HIF-1) signaling pathway - cell viability counter screen (AID 1224844; calls by dose curve; further: nearly all actives have a fitted effect of over 50% in size; further: potency means the concentration at half of the fitted maximal effect)
Outline: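 In this counter screen, HRE-bla ME-180 cell viability after 17 hrs of compound exposure at 37C was read by CellTiter-Glo luminescence, multiplexed with the beta-lactamase reporter measurement.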

[9] = qHTS assay to identify small molecule agonists of H2AX (AID 1224845; active means well fitted activation curve with a large enough effect in the signal ratio in the repeat runs, not every such curve was filed as active; the % refers to the signal ratio; further: potency means the concentration at half of the fitted maximal effect)
Outline: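 Phospho-H2AX Ser139 measured by HTRF (ex 320 nm; em 665 and 620 nm) after 24 hr antibody incubation. Compounds, 15 concentrations, 0.76% DMSO, were applied to CHO-K1 cells for 3hr at 37C before lysis.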

[10] = qHTS assay to identify small molecule agonists of the hypoxia (HIF-1) signaling pathway (AID 1224846; active means well fitted activation curve with a large enough effect in the signal ratio in the repeat runs, not every such curve was filed as active; the % refers to the signal ratio)
Outline: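 ME-180 HRE-bla reporter cells; compounds in DMSO, 17 h at 37C; read-out beta-lactamase via CCF4-AM FRET.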

[11] = qHTS assay to identify small molecule agonists of H2AX - cell viability counter screen (AID 1224847; calls by dose curve; further: nearly all actives have a fitted effect of over 30% in size; further: potency means the concentration at half of the fitted maximal effect)
Outline: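 Cells plated first: CHO-K1, 1000 per well in 10% FBS medium, incubated overnight at 37C. Then 15-point compound titration added (final DMSO 0.76%) for 3 hr. Finally CellTiter-Glo added and luminescence read.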

[12] = qHTS assay to identify small molecule antagonists of the estrogen related receptor (ERR) signaling pathway from Tox21 library (AID 1224848); further: nearly all actives have a fitted effect of over 50% in size; further: potency means the concentration at half of the fitted maximal effect
Outline: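 Luciferase luminescence (ONE-Glo, 30 min room temperature) was the read-out. Cells of the NTP-supplied ERR line, 2,000 per well, were given 6 h at 37 C before compound addition in DMSO and 18 h exposure at 37 C.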

[13] = qHTS assay to identify small molecule agonists of the estrogen related receptor (ERR) signaling pathway from Tox21 library (AID 1224849; calls by dose curve; further: nearly all actives have a fitted effect of over 15% in size); settings: ERR reporter cell line, ONE-Glo luciferase, 18 h; at 92.4 µM (top of the series) unless noted
Outline: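 Luciferase activity in ERR pathway reporter cells served as the agonist readout; exposure lasted 18 h at 37 C, with ONE-Glo detection after 30 min at room temperature.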

[14] = qHTS RealTime-Glo MT Cell Viability Assay in HepG2 cells - 24 hour (AID 1224867); further: nearly all actives have a fitted effect of over 50% in size
Outline: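 HepG2 cells (600/well) were dispensed with RealTime-Glo reagents, incubated 5 h at 37 °C, then treated with compounds in DMSO for up to 40 h. Nonlytic NanoLuc luminescence reflecting viable cells was read at each stated time point.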

[15] = qHTS RealTime-Glo MT Cell Viability Assay in HEK293 cells - 32 hour (AID 1224868); further: nearly all actives have a fitted effect of over 50% in size; further: potency means the concentration at half of the fitted maximal effect
Outline: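 HEK293 cells seeded with NanoLuc/prosubstrate reagent, rested 5 h at 37 C, then dosed and kept at 37 C up to 40 h. Nonlytic real-time luminescence from viable cells read at 0, 8, 16, 24, 32 and 40 h.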

[16] = A CellTox Green Cytotoxicity Assay to monitor cytotoxicity in HEK293 cells - 0 hour (AID 1224869); further: nearly all actives have a fitted effect of over 50% in size
Outline: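 Real-time, in one plate: 600 HEK293 cells/well with dead-cell DNA dye, pinned compound after 5 h, 37 C incubation over 40 h; viable cells give no appreciable fluorescence.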

[17] = qHTS RealTime-Glo MT Cell Viability Assay in HepG2 cells - 40 hour (AID 1224870); further: nearly all actives have a fitted effect of over 50% in size
Outline: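 Real-time viability: cells seeded at 600 per well together with NanoLuc and cell-permeant prosubstrate, compounds added after 5 h incubation. Luminescence tracked at 0, 8, 16, 24, 32 and 40 h of exposure.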

[18] = target: Thyrotropin receptor (Homo sapiens) (UniProt P16473); assay: qHTS assay to identify small molecule agonists of the thyroid stimulating hormone receptor (TSHR) signaling pathway (AID 1224843; calls by dose curve; further: nearly all actives have a fitted effect of over 45% in size)
Thyrotropin receptor (Homo sapiens), sequence (P16473 whole entry, looked up): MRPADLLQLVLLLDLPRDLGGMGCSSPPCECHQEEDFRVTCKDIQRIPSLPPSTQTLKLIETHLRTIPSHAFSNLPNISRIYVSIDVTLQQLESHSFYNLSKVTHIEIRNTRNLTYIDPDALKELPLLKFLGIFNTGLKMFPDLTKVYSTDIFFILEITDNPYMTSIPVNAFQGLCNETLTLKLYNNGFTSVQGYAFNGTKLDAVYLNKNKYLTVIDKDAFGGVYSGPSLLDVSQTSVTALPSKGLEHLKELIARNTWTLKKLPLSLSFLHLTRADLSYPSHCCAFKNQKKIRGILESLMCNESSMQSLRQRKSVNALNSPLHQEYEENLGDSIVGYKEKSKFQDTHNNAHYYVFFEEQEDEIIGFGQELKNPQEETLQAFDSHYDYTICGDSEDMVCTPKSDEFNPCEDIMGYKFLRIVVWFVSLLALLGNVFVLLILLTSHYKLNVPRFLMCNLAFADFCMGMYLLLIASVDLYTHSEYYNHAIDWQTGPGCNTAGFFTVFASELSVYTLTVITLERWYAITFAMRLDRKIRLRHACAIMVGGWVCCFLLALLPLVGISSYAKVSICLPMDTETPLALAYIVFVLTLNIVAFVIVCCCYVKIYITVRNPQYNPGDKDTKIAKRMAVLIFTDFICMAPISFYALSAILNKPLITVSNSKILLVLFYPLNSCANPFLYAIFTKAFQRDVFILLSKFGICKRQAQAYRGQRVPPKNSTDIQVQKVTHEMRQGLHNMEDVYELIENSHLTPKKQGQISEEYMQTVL
Outline: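 Agonist activity read as cAMP rise via d2/cryptate HTRF competition, 1 h room-temperature detection, in HEK293 cells expressing TSHR. Fifteen-point titrations, each run in triplicate, with a 30 min room-temperature incubation beforehand.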

[19] = qHTS assay to identify small molecule antagonists of the constitutive androstane receptor (CAR) signaling pathway - cell viability counter screen (AID 1224837); further: nearly all actives have a fitted effect of over 45% in size
Outline: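 CITCO at 50 nM final was added alongside compounds (15 concentrations) to double-stable hCAR/CYP2B6-2.2kb HepG2 cells. Following 23 hr at 37 C, cell viability was quantified by CellTiter-Fluor fluorescence intensity.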

SMILES | Potency [1] | Potency [2] | Potency [3] | Potency [4] | Potency [5] | Potency [6] | Potency [7] | Potency [8] | Potency [9] | Potency [10] | Potency [11] | Potency [12] | activity change, positive = activation [13] | Potency [14] | Potency [15] | Potency [16] | Potency [17] | Potency [18] | Potency [19]
C[C@H]1[C@H](c2ccc(Cl)cc2)SC(=O)N1C(=O)NC1CCCCC1 | inactive | inactive | inactive | 54.5 µM (active) | inactive | 61.1 µM (active) | inactive | inactive | inactive | inactive | inactive | 30.6 µM (active) | -41.4% | inactive | 49 µM (active) | inactive | inactive |  | 
Nc1ccc(Cl)cc1C(=O)c1ccccc1F | inactive | inactive | inactive | 23.7 µM (active) | inactive | inactive |  | inactive | inactive | inactive | inactive | inactive | 7.6% [at 42.5 µM] | inactive | inactive | inactive |  | inactive | 
COP(=S)(OC)Oc1ccc([N+](=O)[O-])c(C)c1 |  | inactive | inactive |  |  |  | inactive | inactive | inactive |  | inactive |  | -19.2% | inactive | inactive | inactive | inactive | inactive | inactive
O=[N+]([O-])c1cccc2cccc([N+](=O)[O-])c12 | inactive | inactive | inactive | 54.7 µM (active) | inactive |  |  | inactive |  | inactive | inactive |  |  | inactive |  | inactive | inactive |  | inactive
N#Cc1c[nH]cc1-c1cccc2c1OC(F)(F)O2 | inactive | inactive |  |  |  | 19.3 µM (active) | inactive | inactive | inactive |  |  | 27.3 µM (active) | -48.5% |  | 6.92 µM (active) | inactive | inactive |  | inactive
CN1CCc2cc3c(cc2C1O)OCO3 (centres undefined) | inactive |  | inactive | inactive |  | inactive | inactive | inactive | inactive |  | inactive | inactive | 0.659% | inactive | inactive | inactive | inactive |  | 
CC#C[C@]1(O)CC[C@H]2[C@@H]3C[C@H](C)C4=CC(=O)CC[C@]4(C)[C@H]3CC[C@@]21C | inactive | inactive |  | inactive | inactive |  |  | inactive | 7.8 µM (active) | inactive | inactive |  |  | inactive |  | inactive | inactive | inactive | inactive
N#CCCl |  | inactive | inactive | inactive | inactive |  |  | inactive | inactive | inactive |  |  |  | inactive |  | inactive | inactive |  | inactive
C[C@]12Cc3cn[nH]c3C[C@@H]1CC[C@@H]1[C@@H]2CC[C@@]2(C)[C@H]1CC[C@]2(C)O | inactive |  | inactive | inactive | inactive |  | inactive | 8.49 µM (active) | inactive |  | inactive | 26.6 µM (active) | -42.2% [at 42.5 µM] |  |  | inactive | inactive | inactive | inactive
COC(=O)N(OC)c1ccccc1COc1ccn(-c2ccc(Cl)cc2)n1 |  |  | inactive | 24.3 µM (active) | inactive | 0.486 µM (active) | inactive | inactive | inactive |  | 1.27 µM (active) | 0.137 µM (active) | -52.1% | inactive | 21.9 µM (active) | inactive |  |  | 
O=C(N[C@H]1N=C(c2ccccc2F)c2cccc3c2N(CC3)C1=O)c1cc2ccccc2[nH]1 |  | inactive | inactive | inactive | inactive |  |  | inactive | inactive |  | inactive |  |  | inactive | inactive | inactive | inactive | inactive | 
CCO/N=C(\CC)C1=C(O)CC(c2c(C)cc(C)cc2C)CC1=O (centres undefined) | inactive | inactive | inactive | inactive | inactive |  |  | inactive | inactive | inactive | inactive |  |  | inactive |  | inactive | inactive |  | 
